In PubChem BioAssay:
This is one part of the list. The source made the active and inactive calls.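 Rule for the calls, unless noted: active = GFP response above 150% of the DMSO level; inconclusive = fewer than 70 events counted for a yeast strain; inactive = the rest.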

Columns and labels:
[1] = RPL19A-GFP modulators, yeast TOR pathway, confirmation, cell-based, S. cerevisiae, flow cytometry, cherry picks, mother/daughter gates (AID 2270;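 active = GFP response below 50% of the DMSO control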); conditions: S. cerevisiae RPL19A-GFP strain, 3 h, at 10 µM, stronger effect = lower value, 100 = same GFP as DMSO wells
[2] = LAP4-GFP expression modulators in yeast, confirmation, cell-based, cherry picks, flow cytometry, mother/daughter gates (AID 2271;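 active = GFP response above 150% of the DMSO control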;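 note: ratio of sample to DMSO plate mean so 100% equals DMSO level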); conditions: S. cerevisiae LAP4-GFP strain, 3 h, at 10 µM, stronger effect = higher value, 100 means same as DMSO control
[3] = modulators of MEP2-GFP levels in yeast, confirmation, S. cerevisiae, flow cytometry GFP, cherry picks (AID 2272;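 active = GFP response above 150% of the DMSO control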;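 note: ratio of well signal to plate DMSO mean so 100% equals DMSO level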); conditions: S. cerevisiae MEP2-GFP strain, 3 h, at 10 µM, stronger effect = higher value
[4] = AGP1-GFP expression modulators, hit retest, confirmation, cell-based, flow cytometry, S. cerevisiae, cherry picks (AID 2273);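 note: median GFP channel fluorescence over the whole cell population gate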; conditions: S. cerevisiae AGP1-GFP strain, 3 h, at 10 µM
[5] = modulators of CIT2-GFP expression in yeast, confirmation, S. cerevisiae, GFP fusion, cherry picks, mother/daughter gates (AID 2274); conditions: S. cerevisiae CIT2-GFP strain, flow cytometry, 3 h, at 10 µM, stronger effect = higher value
[6] = compound autofluorescence in yeast s288c, dose response, artefact control for yeast TOR pathway GFP screen, s288c strain (AID 2757;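 active = fluorescence span over the dose series, or activity score, above about 33, limit read from the data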;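 note: thousands of bead-calibrated equivalent soluble fluorophore molecules from median cell fluorescence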); conditions: S. cerevisiae s288c, 520 nm autofluorescence, flow cytometry, 3 h; at 33 µM; stronger effect = higher value; zero means same as solvent-only cells
[7] = measured here: daughter cell gate
[8] = measured here: mother cell gate
[9] = measured here: daughter cell gate response
[10] = measured here: mother cell gate response

Row | Structure (SMILES) | GFP response vs DMSO [1] | GFP response vs DMSO [1, 7] [%] | GFP response vs DMSO [1, 8] [%] | GFP response relative to DMSO [2] | GFP response relative to DMSO [2, 9] [%] | GFP response relative to DMSO [2, 10] [%] | GFP response vs DMSO [3] | GFP response, % of DMSO [4] | GFP response, % of DMSO [5] | GFP response, % of DMSO [5, 7] [%] | GFP response, % of DMSO [5, 8] [%] | fluorescence change (kMESF span) [6]
1 | CCn1c(/C=C/c2ccc([N+](=O)[O-])o2)nc2ccccc2c1=O | 144% (inactive) | 143 | 135 | 347% (active) | 336 | 334 | 418% (active) | 131% (inactive) | 278% (active) | 289 | 251 | 108 (active)
2 | Oc1ccc2ccccc2c1N=Nc1nccs1 | 101% (inactive) | 98.1 | 98 | 163% (active) | 151 | 165 | 116% (inactive) | 89.3% (inactive) | 105% (inactive) | 101 | 102 | 0.51 (inactive)
3 | Cc1ccc(-c2nn(C(C)(C)C)c3ncnc(N)c23)cc1 | 46.7% (active) | 43.7 | 46.7 | 175% (active) |  |  | 116% (inactive) | 95.7% (inactive) | 45.8% (inactive) | 62.1 | 43.5 | -0.9 (inactive)
4 | Nc1ccc(-c2c3ccc(=O)cc-3oc3cc(O)ccc23)cc1C(=O)O | 103% (inactive) | 96.4 | 104 | 150% (active) |  |  | 248% (active) | 107% (inactive) | 140% (inactive) |  |  | 
5 | CC1=C/C(=N\OS(=O)(=O)c2ccccc2)C(C)=CC1=O | 79.2% (inactive) |  | 66.3 | 262% (active) | 136 | 243 | 118% (inactive) | 108% (inactive) | 98.8% (inactive) | 117 | 88.2 | 
6 | O=C(Nc1nc(-c2ccccc2)cs1)c1cccnc1 | 101% (inactive) | 102 | 101 | 103% (inactive) |  |  | 98.3% (inactive) | 91% (inactive) | 98.3% (inactive) |  |  | 
7 | Cc1cccc(CS(=O)(=O)c2ncc(Cl)c(C(=O)Nc3nnc(C(C)C)s3)n2)c1 | 96.7% (inactive) |  |  | 106% (inactive) | 108 | 105 | 99.3% (inactive) | 102% (inactive) | 103% (inactive) | 99.3 | 104 | 
8 | O=C(Nc1cccc(F)c1)c1ccccc1 | 99.4% (inactive) |  |  | 97% (inactive) | 97.5 | 96.2 | 103% (inactive) | 95.9% (inactive) | 98.8% (inactive) | 99.2 | 88.2 | 
9 | Cc1cc(NCCOCCO)n2ncc(-c3ccc(Cl)cc3)c2n1 | 94.3% (inactive) | 93.1 | 89.1 | 100% (inactive) |  |  | 106% (inactive) | 105% (inactive) | 102% (inactive) | 102 | 96.8 | 
10 | N#C/C(=C/c1ccc(N2CCOCC2)o1)c1ccc(Cl)cc1 | 96.8% (inactive) | 93.4 | 91.5 | 109% (inactive) |  |  | 104% (inactive) | 95.8% (inactive) | 104% (inactive) | 108 | 96.8 | 
11 | CN(C)c1ccc(/C=C/c2ccc3ccccc3[n+]2C)cc1 | 95.3% (inactive) | 90 | 88.7 | 98.7% (inactive) |  |  | 107% (inactive) | 89.5% (inactive) | 107% (inactive) |  | 95.5 | 
12 | Cc1nn2c(N3CCCC3)cc(C(C)C)nc2c1-c1ccccc1 | 100% (inactive) | 92.4 |  | 102% (inactive) | 97.5 | 103 | 101% (inactive) | 97.8% (inactive) | 97.3% (inactive) | 97.4 | 95.6 | 
13 | CCN(CC)c1ccc2cc(C(=O)O)c(=O)oc2c1 | 95.1% (inactive) | 89.9 | 94.2 | 126% (inactive) |  |  | 110% (inactive) | 105% (inactive) | 94.4% (inactive) |  |  | 
14 | O=C(Nc1cc(F)c(Br)cc1F)c1ccc(Cl)cc1 | 99.3% (inactive) | 93.3 | 87.2 | 97.7% (inactive) |  |  | 106% (inactive) | 98.8% (inactive) | 103% (inactive) | 94 | 94.9 | 
15 | CCC1CCCCN1S(=O)(=O)c1ccc(C(=O)Nc2nnc(-c3ccccc3Cl)o2)cc1 (centres undefined) | 97.6% (inactive) |  |  | 95.4% (inactive) | 89.6 |  | 102% (inactive) | 101% (inactive) | 98.3% (inactive) |  |  | 
